Values without a mark were called inactive. For some of these results: Entries with a potency or affinity are not part of this list. Calls of active or inactive are those of the source. The rule behind the calls is not given here.
Experiments:
[1] = Ebola virus entry assay, green fluorescence channel
[2] = Ebola virus entry assay, blue channel fluorescence
[3] = Ebola virus entry assay, ratio channel
[4] = Ebola virus entry assay, reporter ratio channel; Channel type: primary
Throughout, for efficacy: 0% is about no effect.

Compound | efficacy [1] [%] | AC50 [2] | AC50 [3] | AC50 [4] | outcome [2] | outcome [3] | outcome [4]
CN(C)CCCOc1nn(Cc2ccccc2)c2ccccc12 | 54.9 | 7.94 µM (active) | 3.55 µM (active) | 3.55 µM (active) | – | – | –
CN1CCN(C2=Nc3cc(F)ccc3Cc3ccccc32)CC1 | 49.4 | 22.4 µM (active) | 31.6 µM (active) | 31.6 µM (active) | – | – | –
CN1CCN(C2Cc3ccccc3Sc3ccc(Cl)cc32)CC1 (stereo not drawn) | 95.7 | 5.01 µM (active) | 5.01 µM (active) | 5.01 µM (active) | – | – | –
CC(C)COCC(CN(Cc1ccccc1)c1ccccc1)N1CCCC1 (stereo not drawn) | -190 | 2.82 µM (active) | 2 µM (active) | 2 µM (active) | – | – | –
CC(C)(C)c1ccc(C(=O)CCCN2CCC(OC(c3ccccc3)c3ccccc3)CC2)cc1 | 47.5 | 7.94 µM (active) | 8.91 µM (active) | 8.91 µM (active) | – | – | –
CCCN(CCC)C(=O)C(CCC(=O)OCCCN1CCN(CCOC(=O)Cc2c(C)n(C(=O)c3ccc(Cl)cc3)c3ccc(OC)cc23)CC1)NC(=O)c1ccccc1 (stereo not drawn) | 156 | 6.31 µM (active) | 5.62 µM (active) | 5.62 µM (active) | – | – | –
CCN(CCCCOC(=O)c1ccc(OC)c(OC)c1)C(C)Cc1ccc(OC)cc1 (stereo not drawn) | 112 | 20 µM (active) | 15.8 µM (active) | 15.8 µM (active) | – | – | –
Oc1ccc(CCNCCCCCCNCCc2ccccc2)cc1O | 30.5 | 1.12 µM (active) | 1 µM (active) | 1 µM (active) | – | – | –
CN(C)C(=S)SC(=S)N(C)C | -50.4 | 5.62 µM (active) | 5.01 µM (active) | 5.01 µM (active) | – | – | –
COc1cccc2c1C(=O)c1c(O)c3c(c(O)c1C2=O)C[C@@](O)(C(C)=O)C[C@@H]3O[C@H]1C[C@H](N)[C@H](O)[C@H](C)O1 | 54.5 | 5.01 µM (active) | 5.01 µM (active) | 5.01 µM (active) | – | – | –
O=C(O)c1cn(-c2ccc(F)cc2)c2cc(N3CCNCC3)c(F)cc2c1=O | 23.7 | – | – | – | inactive | inactive | inactive
CCN1CCCC(OC(=O)C(c2ccccc2)c2ccccc2)C1 (stereo not drawn) | 26.3 | 25.1 µM (active) | 20 µM (active) | 20 µM (active) | – | – | –
CC1CCCCN1CCCOC(=O)c1ccc(OC2CCCCC2)cc1 (stereo not drawn) | 86.1 | 8.91 µM (active) | 7.94 µM (active) | 7.94 µM (active) | – | – | –
CCOC(=O)Cn1cccc1-c1nc(-c2ccc(OC)cc2)c(-c2ccc(OC)cc2)s1 | 34.5 | 0.708 µM (active) | 0.708 µM (active) | 0.708 µM (active) | – | – | –
Cc1c(C)c2c(c(C)c1OC(=O)CCC(=O)OCCO)CC[C@@](C)(CCC[C@H](C)CCC[C@H](C)CCCC(C)C)O2 | -73.4 | 39.8 µM (active) | – | 39.8 µM (active) | – | inactive | –
Cc1ccc(/C(=C\CN2CCCC2)c2ccccn2)cc1 | 48.9 | 31.6 µM (active) | 28.2 µM (active) | 28.2 µM (active) | – | – | –
CN1CCC(=C2c3ccccc3CCc3cccnc32)CC1 | 39.6 | 22.4 µM (active) | 31.6 µM (active) | 31.6 µM (active) | – | – | –
CCOc1ccccc1O[C@H](c1ccccc1)[C@H]1CNCCO1 | 89.3 | 14.1 µM (active) | 15.8 µM (active) | 15.8 µM (active) | – | – | –
COc1ccc(-n2nc(CCC(=O)N(C)O)cc2-c2ccc(Cl)cc2)cc1 | 77.8 | 11.2 µM (active) | 10 µM (active) | 10 µM (active) | – | – | –
CN(C)c1ccc(C(=C2C=CC(=[N+](C)C)C=C2)c2ccc(N(C)C)cc2)cc1 | -158 | 5.01 µM (active) | 3.55 µM (active) | 3.55 µM (active) | – | – | –
CC(C)C[C@@H]1[C@H](c2ccccc2)OC(=O)N1CCCN1CCCCCC1 | 64.2 | 12.6 µM (active) | 8.91 µM (active) | 8.91 µM (active) | – | – | –
c1ccc2c(c1)CCc1ccccc1N2 | -29.2 | 17.8 µM (active) | – | – | – | inactive | inactive
C[C@H]1C[C@H]2[C@@H]3CCC4=CC(=O)C=C[C@]4(C)[C@@]3(Cl)[C@@H](O)C[C@]2(C)[C@@]1(O)C(=O)CO | 103 | 25.1 µM (active) | 20 µM (active) | 20 µM (active) | – | – | –
CNCCC(Oc1ccccc1OC)c1ccccc1 (stereo not drawn) | 84.9 | 22.4 µM (active) | 17.8 µM (active) | 17.8 µM (active) | – | – | –
COC1=C(OC)C(=O)C(CCCCCCCCCCO)=C(C)C1=O | 52 | – | – | – | inactive | inactive | inactive
CN1CCCCC1CCN1c2ccccc2Sc2ccc(S(C)=O)cc21 (stereo not drawn) | 68.6 | 7.08 µM (active) | 7.94 µM (active) | 7.94 µM (active) | – | – | –

Compound | efficacy [1] [%] | AC50 [2] | AC50 [3] | AC50 [4] | outcome [2] | outcome [3] | outcome [4]
CN(C)CCCSc1ccccc1NC(=O)/C=C/c1ccccc1 | 79.5 | 15.8 µM (active) | 12.6 µM (active) | 12.6 µM (active) | – | – | –
O=C(CCCN1CCN(c2ccc(F)cc2)CC1)NC1c2ccccc2CSc2ccccc21 (stereo not drawn) | 64.4 | 8.91 µM (active) | 7.08 µM (active) | 7.08 µM (active) | – | – | –
COCC(=O)O[C@]1(CCN(C)CCCc2nc3ccccc3[nH]2)CCc2cc(F)ccc2[C@@H]1C(C)C | -180 | 2.24 µM (active) | 2.24 µM (active) | 2.24 µM (active) | – | – | –
COC(=O)C1=C(C)NC(C)=C(C(=O)OCCCN2CCC(c3ccccc3)(c3ccccc3)CC2)C1c1cccc([N+](=O)[O-])c1 (stereo not drawn) | -179 | 2.82 µM (active) | 2.51 µM (active) | 2.51 µM (active) | – | – | –
Clc1ccc(C(Cn2ccnc2)OCc2c(Cl)cccc2Cl)c(Cl)c1 (stereo not drawn) | -112 | 14.1 µM (active) | 8.91 µM (active) | 8.91 µM (active) | – | – | –
O=C1OC2(c3ccccc31)c1cc(I)c(O)c(I)c1Oc1c2cc(I)c(O)c1I | 162 | – | – | 39.8 µM (active) | inactive | inactive | –
CC(Oc1c(Cl)cccc1Cl)C1=NCCN1 (stereo not drawn) | 76.8 | 39.8 µM (active) | – | 39.8 µM (active) | – | inactive | –
CN(C)CCn1nnnc1SCC1=C(C(=O)O)N2C(=O)[C@@H](NC(=O)Cc3csc(N)n3)[C@H]2SC1 | 40.8 | 17.8 µM (active) | 28.2 µM (active) | 28.2 µM (active) | – | – | –
CCC(=O)O[C@]1(C(=O)CCl)[C@@H](C)C[C@H]2[C@@H]3CCC4=CC(=O)C=C[C@]4(C)[C@@]3(F)[C@@H](O)C[C@@]21C | 88.5 | 31.6 µM (active) | 31.6 µM (active) | 31.6 µM (active) | – | – | –
O=C(CCCN1CC=C(n2c(=O)[nH]c3ccccc32)CC1)c1ccc(F)cc1 | 51 | 17.8 µM (active) | 17.8 µM (active) | 17.8 µM (active) | – | – | –
CN(C)CCOC(c1ccccc1)c1ccccc1 | 60.8 | 20 µM (active) | 17.8 µM (active) | 17.8 µM (active) | – | – | –
Fc1ccc(C(c2ccc(F)cc2)N2CCN(C/C=C/c3ccccc3)CC2)cc1 | 37.6 | 12.6 µM (active) | 11.2 µM (active) | 11.2 µM (active) | – | – | –
CCN(CC)CCOc1ccccc1C(=O)CCc1ccccc1 | 42.3 | 15.8 µM (active) | 14.1 µM (active) | 14.1 µM (active) | – | – | –
CC1=C(CC(=O)O)c2cc(F)ccc2/C1=C\c1ccc(S(C)=O)cc1 (stereo not drawn) | 55.9 | – | – | – | inactive | inactive | inactive
CCCCCCCCCCCCCCCC[n+]1ccccc1 | -209 | 20 µM (active) | 14.1 µM (active) | 14.1 µM (active) | – | – | –
C[n+]1cc2c3c(ccc2c2ccc4cc5c(cc4c21)OCO5)OCO3 | -149 | 17.8 µM (active) | 17.8 µM (active) | 17.8 µM (active) | – | – | –
CCCOC(C(=O)OC1CCN(C)CC1)(c1ccccc1)c1ccccc1 | 30.9 | 7.94 µM (active) | 7.08 µM (active) | 7.08 µM (active) | – | – | –
CC(=O)c1ccc2c(c1)N(CCCN1CCC(CCO)CC1)c1ccccc1S2 | 62.5 | 3.16 µM (active) | 2.82 µM (active) | 2.82 µM (active) | – | – | –
CC[C@]12CCCN3CCc4c(n(c5ccccc45)C(=O)C1)[C@@H]32 | 62 | 28.2 µM (active) | 28.2 µM (active) | 28.2 µM (active) | – | – | –
COc1ccccc1N1CCN(CC(O)COc2cccc3ccccc23)CC1 (stereo not drawn) | -101 | 28.2 µM (active) | 12.6 µM (active) | 12.6 µM (active) | – | – | –
Cc1ccc2c(Br)cc(Br)c(O)c2n1 | 99.5 | 35.5 µM (active) | 39.8 µM (active) | 39.8 µM (active) | – | – | –
CC1=C(C(=O)OC(C)C)C(c2cccc([N+](=O)[O-])c2)C(C(=O)OC2CN(C(c3ccccc3)c3ccccc3)C2)=C(N)N1 (stereo not drawn) | -152 | 39.8 µM (active) | 28.2 µM (active) | 28.2 µM (active) | – | – | –
C1CCC(C(CC2CCCCN2)C2CCCCC2)CC1 (stereo not drawn) | -230 | 1.78 µM (active) | 0.891 µM (active) | 0.891 µM (active) | – | – | –
[O-][n+]1ccccc1SSc1cccc[n+]1[O-] | 40.7 | 1.26 µM (active) | 1.26 µM (active) | 1.26 µM (active) | – | – | –
CCc1ccc(C(=O)C(C)CN2CCCCC2)cc1 (stereo not drawn) | 36.6 | 39.8 µM (active) | – | 28.2 µM (active) | – | inactive | –
N[C@H](C(=O)O)[C@@H](O)c1ccc(O)c(O)c1 | 53.3 | 22.4 µM (active) | 20 µM (active) | 20 µM (active) | – | – | –
